According to PubChem BioAssay (Tox21):
Inconclusive results are not listed. Entries that show only a call come without a potency. Unmarked numbers belong to inactive results. Active and inactive are the calls of the source. Calls follow the shape of the dose curve; as a rule, active = well fitted curve in the direction sought with a large enough effect in the repeat runs; inconclusive = weak or mixed curves; inactive = no such curve, though single readings can be large; an effect the other way counts as inactive or inconclusive.

How the values were obtained:
[1] = molecular target: Cytochrome P450 2C19 (Homo sapiens) (UniProt P33261); test: Cytochrome P450 Family 2 Subfamily C Member 19 (CYP2C19) small molecule antagonists: luciferase reporter qHTS assay (AID 1671197); also: nearly all actives have a fitted effect of over 65% in size; as to activity change, negative = inhibition: series mostly up to about 120 µM
How it was run: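 First, compounds are pinned into enzyme-substrate mix and held 10 min at room temperature. Second, NADPH regeneration solution is added and plates incubate 1 h at 37C. Third, detection reagent is added and luminescence read after 20 min.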

[2] = molecular target: Cytochrome P450 2C9 (Homo sapiens) (UniProt P11712); test: Cytochrome P450 Family 2 Subfamily C Member 9 (CYP2C9) small molecule antagonists: luciferase reporter qHTS assay (AID 1671198); also: nearly all actives have a fitted effect of over 50% in size; as to activity change, negative = inhibition: series mostly up to about 120 µM
How it was run: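 P450-Glo proluciferin substrate with CYP2C9 enzyme; 10 min RT preincubation, then NADPH regeneration 1 h at 37C; luciferin detection reagent 20 min RT, luminescence in relative luminescence units.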

[3] = molecular target: Cytochrome P450 1A2 (Homo sapiens) (UniProt P05177); test: Cytochrome P450 Family 1 Subfamily A Member 2 (CYP1A2) small molecule antagonists: luciferase reporter qHTS assay (AID 1671199); also: nearly all actives have a fitted effect of over 50% in size; as to activity change, negative = inhibition: series mostly up to about 120 µM
How it was run: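 Luminescence from luciferin formed by CYP1A2 from a proluciferin substrate, read 20 min after detection reagent. Compound was pre-incubated 10 min with enzyme-substrate, and reaction started with NADPH regeneration solution for 1 h at room temperature; furafylline control.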

[4] = molecular target: Voltage-gated inwardly rectifying potassium channel KCNH2 (Homo sapiens) (UniProt Q12809); test: Human Ether-a-go-go-Related Gene (hERG) channel small molecule antagonists: fluorescence cell-based qHTS assay (AID 1671200); also: nearly all actives have a fitted effect of over 50% in size; as to activity change, negative = inhibition: series mostly up to about 77 µM
How it was run: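 Thallium flux as potassium surrogate: FluxOR II dye loaded 1 h at room temperature into hERG-expressing U2OS cells, then stimulus buffer added after 10 min. Kinetic 480 nm excitation/540 nm emission read, 2 min.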

[5] = molecular target: Cytochrome P450 3A4 (Homo sapiens) (UniProt P08684); test: Cytochrome P450 Family 3 Subfamily A Member 4 (CYP3A4) small molecule antagonists: luciferase reporter qHTS assay (AID 1671201); also: nearly all actives have a fitted effect of over 50% in size; as to activity change, negative = inhibition: series mostly up to about 120 µM
How it was run: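 Recombinant human CYP3A4 converts a proluciferin substrate to luciferin over 1 h at room temperature after NADPH regeneration solution is added (compound preincubated 10 min); detection reagent stops reaction, luminescence read 20 min later as relative units.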
Potency is read from the fitted curve at half-maximal effect.

Sequence of Voltage-gated inwardly rectifying potassium channel KCNH2 (Homo sapiens) (Q12809 whole entry, looked up): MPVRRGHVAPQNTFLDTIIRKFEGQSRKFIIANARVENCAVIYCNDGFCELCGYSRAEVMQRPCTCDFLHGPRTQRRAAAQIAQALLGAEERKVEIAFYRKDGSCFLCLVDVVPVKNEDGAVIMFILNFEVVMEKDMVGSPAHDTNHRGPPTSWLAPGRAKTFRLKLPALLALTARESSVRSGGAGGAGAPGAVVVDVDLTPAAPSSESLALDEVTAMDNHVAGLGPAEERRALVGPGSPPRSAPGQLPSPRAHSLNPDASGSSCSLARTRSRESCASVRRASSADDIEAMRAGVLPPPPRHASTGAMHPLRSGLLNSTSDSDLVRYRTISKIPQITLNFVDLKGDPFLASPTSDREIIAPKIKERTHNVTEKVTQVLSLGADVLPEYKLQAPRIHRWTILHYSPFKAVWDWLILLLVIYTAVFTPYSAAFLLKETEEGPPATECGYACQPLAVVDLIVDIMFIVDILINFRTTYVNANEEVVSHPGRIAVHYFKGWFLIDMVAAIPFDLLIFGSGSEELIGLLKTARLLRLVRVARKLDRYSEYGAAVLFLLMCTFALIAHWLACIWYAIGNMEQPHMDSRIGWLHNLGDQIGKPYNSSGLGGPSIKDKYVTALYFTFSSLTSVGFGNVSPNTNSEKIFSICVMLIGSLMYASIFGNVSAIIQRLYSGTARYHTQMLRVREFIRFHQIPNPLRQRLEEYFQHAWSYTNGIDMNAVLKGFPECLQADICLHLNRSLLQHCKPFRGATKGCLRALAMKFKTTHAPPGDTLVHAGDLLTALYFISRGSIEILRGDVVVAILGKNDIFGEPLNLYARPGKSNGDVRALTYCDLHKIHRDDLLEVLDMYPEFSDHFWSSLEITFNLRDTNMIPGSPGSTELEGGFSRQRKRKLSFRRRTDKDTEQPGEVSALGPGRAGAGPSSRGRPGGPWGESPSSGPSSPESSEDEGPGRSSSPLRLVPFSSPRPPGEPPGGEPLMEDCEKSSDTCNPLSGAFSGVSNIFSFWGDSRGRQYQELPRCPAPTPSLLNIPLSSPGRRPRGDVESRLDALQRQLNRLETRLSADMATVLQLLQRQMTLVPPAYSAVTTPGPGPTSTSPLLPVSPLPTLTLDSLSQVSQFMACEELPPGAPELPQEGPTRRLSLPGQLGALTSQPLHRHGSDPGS
Sequence of Cytochrome P450 3A4 (Homo sapiens) (P08684 whole entry, looked up): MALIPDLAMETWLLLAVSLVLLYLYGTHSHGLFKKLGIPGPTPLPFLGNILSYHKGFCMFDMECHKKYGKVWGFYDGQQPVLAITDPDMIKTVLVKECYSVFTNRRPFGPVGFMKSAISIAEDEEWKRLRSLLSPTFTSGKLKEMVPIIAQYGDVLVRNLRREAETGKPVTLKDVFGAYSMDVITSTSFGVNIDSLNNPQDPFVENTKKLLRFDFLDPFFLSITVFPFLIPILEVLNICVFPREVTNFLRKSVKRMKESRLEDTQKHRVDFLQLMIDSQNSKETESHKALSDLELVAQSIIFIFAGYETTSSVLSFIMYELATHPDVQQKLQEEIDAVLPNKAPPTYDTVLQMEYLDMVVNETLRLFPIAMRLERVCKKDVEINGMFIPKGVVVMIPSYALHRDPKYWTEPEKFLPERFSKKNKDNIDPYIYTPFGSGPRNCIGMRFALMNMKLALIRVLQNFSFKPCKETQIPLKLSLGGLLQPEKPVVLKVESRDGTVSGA
Sequence of Cytochrome P450 2C9 (Homo sapiens) (P11712 whole entry, looked up): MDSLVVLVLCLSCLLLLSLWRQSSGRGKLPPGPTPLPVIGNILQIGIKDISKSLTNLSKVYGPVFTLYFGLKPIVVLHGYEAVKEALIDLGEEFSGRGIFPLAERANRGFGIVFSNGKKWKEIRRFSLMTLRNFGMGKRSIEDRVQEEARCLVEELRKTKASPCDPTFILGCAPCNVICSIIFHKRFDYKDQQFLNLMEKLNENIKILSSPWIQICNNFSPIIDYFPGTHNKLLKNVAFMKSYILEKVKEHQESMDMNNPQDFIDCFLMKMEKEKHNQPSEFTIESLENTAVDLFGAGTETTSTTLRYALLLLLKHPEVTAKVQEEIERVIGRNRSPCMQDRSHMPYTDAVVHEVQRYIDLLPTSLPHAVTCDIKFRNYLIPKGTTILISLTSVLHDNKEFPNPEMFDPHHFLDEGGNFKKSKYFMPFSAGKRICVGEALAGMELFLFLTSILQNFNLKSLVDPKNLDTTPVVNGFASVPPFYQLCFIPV
Sequence of Cytochrome P450 1A2 (Homo sapiens) (P05177 whole entry, looked up): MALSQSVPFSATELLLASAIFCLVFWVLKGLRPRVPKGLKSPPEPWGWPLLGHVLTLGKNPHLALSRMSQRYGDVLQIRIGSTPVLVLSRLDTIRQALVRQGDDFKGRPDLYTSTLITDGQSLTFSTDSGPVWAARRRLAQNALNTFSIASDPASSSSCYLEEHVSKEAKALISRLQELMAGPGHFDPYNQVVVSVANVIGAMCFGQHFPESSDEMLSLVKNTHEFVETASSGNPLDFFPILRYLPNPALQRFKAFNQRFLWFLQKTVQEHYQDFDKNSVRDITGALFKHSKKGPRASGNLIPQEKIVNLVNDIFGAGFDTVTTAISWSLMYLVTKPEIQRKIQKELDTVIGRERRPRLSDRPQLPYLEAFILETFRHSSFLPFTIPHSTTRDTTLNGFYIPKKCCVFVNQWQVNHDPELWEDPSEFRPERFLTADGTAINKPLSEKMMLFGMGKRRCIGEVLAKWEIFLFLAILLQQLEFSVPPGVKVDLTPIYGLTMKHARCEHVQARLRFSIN
Sequence of Cytochrome P450 2C19 (Homo sapiens) (P33261 whole entry, looked up): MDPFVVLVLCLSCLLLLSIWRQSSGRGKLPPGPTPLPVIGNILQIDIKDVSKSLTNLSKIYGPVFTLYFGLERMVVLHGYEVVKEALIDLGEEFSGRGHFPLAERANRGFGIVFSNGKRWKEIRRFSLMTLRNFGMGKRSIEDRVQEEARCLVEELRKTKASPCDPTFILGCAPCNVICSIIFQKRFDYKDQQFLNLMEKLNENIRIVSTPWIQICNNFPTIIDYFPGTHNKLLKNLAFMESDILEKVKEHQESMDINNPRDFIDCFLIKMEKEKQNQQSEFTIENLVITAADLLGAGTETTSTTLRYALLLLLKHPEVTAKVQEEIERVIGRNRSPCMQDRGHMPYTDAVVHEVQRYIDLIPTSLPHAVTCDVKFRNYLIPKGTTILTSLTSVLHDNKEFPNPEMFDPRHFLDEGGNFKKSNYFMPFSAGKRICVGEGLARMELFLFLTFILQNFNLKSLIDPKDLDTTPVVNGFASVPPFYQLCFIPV

Compound	Potency [1]	Potency [2]	Potency [3]	Potency [4]	Potency [5]	activity change, negative = inhibition [1]	activity change, negative = inhibition [2]	activity change, negative = inhibition [4]	activity change, negative = inhibition [5]
CC1=CC=C(C(C)C)CC1	35.6 µM (active)	63.3 µM (active)	31.7 µM (active)	inactive	39.9 µM (active)	–	–	–	–
C[C@@H]1C[C@H]2[C@@H]3CCC4=CC(=O)C=C[C@]4(C)[C@@]3(F)[C@@H](O)C[C@]2(C)[C@@]1(O)C(=O)COC(=O)c1ccncc1	17.4 µM (active)	7.76 µM (active)	inactive	inactive	–	–	–	–	–
OC(C#CCN1CCCC1)(c1ccccc1)c1ccccc1	2.45 µM (active)	15.5 µM (active)	inactive	–	–	–	–	–	–
CCCCC1=NC2(CCCC2)C(=O)N1Cc1ccc(-c2ccccc2-c2nn[nH]n2)cc1	inactive	17.4 µM (active)	inactive	inactive	–	–	–	–	–
CCN(CC)c1ccc(C(=C2C=CC(=[N+](CC)CC)C=C2)c2cc(S(=O)(=O)O)ccc2S(=O)(=O)[O-])cc1	12.3 µM (active)	15.5 µM (active)	17.4 µM (active)	inactive	–	–	–	–	–
S=C([S-])NCCNC(=S)[S-].[Mn+2]	17.8 µM (active)	11.2 µM (active)	25.2 µM (active)	inactive	–	–	–	–	–
COC(=O)C1=C(C)NC(COC(N)=O)=C(C(=O)OC(C)C)C1c1cccc(Cl)c1Cl (stereo not given)	15.5 µM (active)	8.71 µM (active)	–	–	–	–	–	–	–
CNCCCN1c2ccccc2CCc2ccccc21	inactive	inactive	inactive	–	–	–	–	–	–
C[C@@H]1C[C@H]2O[C@@]3(O[C@@H]2C(C)(C)O)[C@H](O)[C@@]2(C)[C@@H]4CC[C@H]5C(C)(C)[C@@H](O[C@@H]6OC[C@@H](O)[C@H](O)[C@H]6O)CC[C@@]56C[C@@]46CC[C@]2(C)[C@@H]13	inactive	–	–	–	–	–	–	–	–
N=c1ccn2c(n1)O[C@H]1[C@H](O)[C@@H](CO)O[C@H]12	inactive	inactive	inactive	inactive	inactive	–	–	–	–
Nc1ncn([C@H]2C[C@H](O)[C@@H](CO)O2)c(=O)n1	inactive	inactive	inactive	inactive	inactive	–	–	–	–
CCCCCCCCCc1ccc(OCCOCCO)cc1	16.7 µM (active)	10.6 µM (active)	inactive	8.17 µM (active)	8.39 µM (active)	–	–	–	–
CC(C)(C)OCC1CO1 (stereo not given)	inactive	inactive	inactive	inactive	inactive	–	–	–	–
CCO[C@H](Cc1ccc(OCCc2ccc(OS(C)(=O)=O)cc2)cc1)C(=O)O	inactive	inactive	inactive	inactive	inactive	–	–	–	–
CCC(C)(C)CC	inactive	inactive	inactive	inactive	inactive	–	–	–	–
CCCCC	inactive	inactive	78.4 µM (active)	inactive	inactive	–	–	–	–
COC(C)OC	inactive	inactive	inactive	inactive	inactive	–	–	–	–
Cc1ccc(N=Nc2c(O)c(C(=O)O)cc3ccccc23)c(S(=O)(=O)O)c1	inactive	34.5 µM (active)	inactive	inactive	inactive	–	–	–	–
COC(C)(C)CCO	inactive	inactive	inactive	inactive	inactive	–	–	–	–
Nc1c(CC(=O)O)cccc1C(=O)c1ccc(Br)cc1	inactive	inactive	inactive	inactive	inactive	–	–	–	–
CCOc1ccc(N=Nc2ccc(/C=C/c3ccc(N=Nc4ccc(OCC)cc4)cc3S(=O)(=O)O)c(S(=O)(=O)O)c2)cc1	inactive	inactive	27.8 µM (active)	inactive	inactive	–	–	–	–

Compound	Potency [1]	Potency [2]	Potency [3]	Potency [4]	Potency [5]	activity change, negative = inhibition [1]	activity change, negative = inhibition [2]	activity change, negative = inhibition [4]	activity change, negative = inhibition [5]
Nc1ccc(N)c2c1C(=O)c1ccccc1C2=O	22.4 µM (active)	12.6 µM (active)	0.399 µM (active)	inactive	5.64 µM (active)	–	–	–	–
O=[N+]([O-])c1ccc(NCCO)c(OCCO)c1	inactive	inactive	17.9 µM (active)	inactive	inactive	–	–	–	–
O=C(O)C1(C(=O)O)CCC1.[NH2-].[NH2-].[Pt+2]	21.9 µM (active)	8.71 µM (active)	13.8 µM (active)	inactive	inactive	–	–	–	–
O=S(=O)(Oc1ccc(Cl)cc1)c1ccccc1	0.894 µM (active)	31.7 µM (active)	5.64 µM (active)	inactive	inactive	–	–	–	–
CCn1cc(C(=O)O)c(=O)c2cnc(N3CCNCC3)nc21	inactive	inactive	inactive	inactive	inactive	–	–	–	–
COc1ccc(C(=O)c2ccc(OC)cc2O)c(O)c1	0.802 µM (active)	11.3 µM (active)	0.402 µM (active)	inactive	25.4 µM (active)	–	–	–	–
COc1cc2nc(N(C)CCCNC(=O)C3CCCO3)nc(N)c2cc1OC (stereo not given)	inactive	inactive	inactive	inactive	inactive	–	–	–	–
Brc1c2ccccc2cc2ccccc12	35.9 µM (active)	35.9 µM (active)	0.639 µM (active)	inactive	18 µM (active)	–	–	–	–
CC(C)OC(=O)C(C)N(C(=O)c1ccccc1)c1ccc(F)c(Cl)c1 (stereo not given)	3.56 µM (active)	7.96 µM (active)	63.3 µM (active)	inactive	89.4 µM (active)	–	–	–	–
O=C1CCC(=O)O1	inactive	inactive	inactive	inactive	inactive	–	–	–	–
CCO[Si](CCCCl)(OCC)OCC	31.4 µM (active)	35.3 µM (active)	inactive	inactive	3.53 µM (active)	–	–	–	–
Cn1c(=O)cc(Oc2ccc(F)cc2F)c2cnc(NCC(C)(C)O)nc21	71 µM (active)	56.4 µM (active)	28.3 µM (active)	inactive	inactive	–	–	–	–
O=P(O)(OCc1ccccc1)OCc1ccccc1	inactive	22.4 µM (active)	inactive	inactive	inactive	–	–	–	–
CC(=O)c1cccc([N+](=O)[O-])c1	inactive	inactive	35.5 µM (active)	inactive	inactive	–	–	–	–
CC1CCC(=O)C1=O (stereo not given)	inactive	inactive	inactive	inactive	inactive	–	–	–	–
Cc1oc2c(NC(=O)c3c(Cl)cccc3Cl)cccc2c1C(C)(C)O	inactive	1.59 µM (active)	31.7 µM (active)	inactive	28.3 µM (active)	–	–	–	–
CN1CCN(C(c2ccccc2)c2ccccc2)CC1	inactive	inactive	inactive	inactive	inactive	–	–	–	–
OC(CN1CCC(Cc2ccc(F)cc2)CC1)c1ccc(Cl)cc1 (stereo not given)	inactive	inactive	inactive	0.0849 µM (active)	inactive	–	–	–	–
CCCCCCCCO[C@@H]1O[C@H](CO)[C@@H](O)[C@H](O)[C@H]1O	inactive	inactive	inactive	inactive	inactive	–	–	–	–
CCOC(=O)C(O)c1ccccc1 (stereo not given)	inactive	inactive	inactive	inactive	inactive	–	–	–	–
Brc1c2ccccc2c(Br)c2ccccc12	–	–	0.719 µM (active)	–	–	-7.43% [at 10.5 µM]	-3.76% [at 10.5 µM]	-0.46% [at 6.97 µM]	1.1% [at 10.5 µM]

Compound	Potency [1]	Potency [2]	Potency [3]	Potency [4]	Potency [5]	activity change, negative = inhibition [1]	activity change, negative = inhibition [2]	activity change, negative = inhibition [4]	activity change, negative = inhibition [5]
CC(=O)OC[C@H]1O[C@@H](n2ncc(=O)[nH]c2=O)[C@H](OC(C)=O)[C@@H]1OC(C)=O	inactive	inactive	inactive	inactive	inactive	–	–	–	–
c1cc(CCCc2ccncc2)ccn1	1.59 µM (active)	5.64 µM (active)	1.78 µM (active)	inactive	1 µM (active)	–	–	–	–
CN1Cc2cc(C(=O)N3CCC(C4CCNCC4)CC3)ccc2NC(CC(=O)O)C1=O (stereo not given)	inactive	inactive	inactive	inactive	inactive	–	–	–	–
CCCCC(CC)COC(=O)CCCCCCCCC(=O)OCC(CC)CCCC (stereo not given)	inactive	inactive	39.9 µM (active)	inactive	inactive	–	–	–	–
CCCCC(CC)COC(=O)COc1ccc(Cl)cc1Cl (stereo not given)	20.3 µM (active)	32.2 µM (active)	25.6 µM (active)	inactive	32.2 µM (active)	–	–	–	–
CC/C=C\CCOC(=O)CC	inactive	inactive	inactive	inactive	inactive	–	–	–	–
CN(C)c1ccc(CCO)cc1	28.1 µM (active)	19.9 µM (active)	35.4 µM (active)	inactive	inactive	–	–	–	–
CC(CSC(=O)c1ccccc1)C(=O)N1C[C@@H](Sc2ccccc2)C[C@H]1C(=O)O (stereo not given in full)	inactive	–	inactive	–	–	–	-9.74% [at 23.6 µM]	–	15.7% [at 23.6 µM]
NCC(=O)CCC(=O)O	inactive	inactive	inactive	inactive	inactive	–	–	–	–
OC[C@H]1O[C@@H](OCCc2ccc(O)cc2)[C@H](O)[C@@H](O)[C@@H]1O	inactive	inactive	inactive	–	inactive	–	–	–	–
CCC(Cl)CCC(Cl)C(Cl)CC(Cl)C(Cl)C(Cl)CCl (stereo not given)	inactive	inactive	inactive	inactive	inactive	–	–	–	–
CN1C[C@H]2c3ccccc3Oc3ccc(Cl)cc3[C@@H]2C1	inactive	inactive	7.76 µM (active)	–	inactive	–	–	–	–
CN1CCC(N(Cc2cccs2)c2ccccc2)CC1	inactive	inactive	inactive	–	inactive	–	–	–	–
COc1cc(Cl)c(OC)cc1N	22.4 µM (active)	35.6 µM (active)	5.03 µM (active)	inactive	31.7 µM (active)	–	–	–	–
NS(=O)(=O)c1ccc(N2CCCCS2(=O)=O)cc1	inactive	inactive	inactive	inactive	inactive	–	–	–	–
CCc1cc(C2=C(C(=O)O)N(c3ccccc3C(F)(F)F)S(=O)(=O)c3ccccc32)cc2c1OCO2	78.7 µM (active)	11.1 µM (active)	inactive	inactive	2.79 µM (active)	–	–	–	–
CN(C)c1ccc(C(c2ccccc2)c2ccc(N(C)C)cc2)cc1	1.59 µM (active)	1.42 µM (active)	14.2 µM (active)	inactive	4.48 µM (active)	–	–	–	–
C=CCOc1ccccc1OCC(O)CNC(C)C (stereo not given)	inactive	inactive	10.2 µM (active)	inactive	inactive	–	–	–	–
CNC(=O)CN(CCN(CCN(CC(=O)[O-])CC(=O)NC)CC(=O)[O-])CC(=O)[O-].O.[Gd+3]	inactive	inactive	inactive	inactive	inactive	–	–	–	–
CCCCCCCCCCCc1ccccc1	inactive	inactive	inactive	–	inactive	–	–	–	–
CCNc1cc(O)ccc1C	35.2 µM (active)	9.92 µM (active)	12.5 µM (active)	inactive	9.92 µM (active)	–	–	–	–
